In PubChem BioAssay AID1452 (National Center for Advancing Translational Sciences (NCATS), 2008):
In all, about 150,000 compounds went through this assay and about 190 (0.13%) were called active. Not shown: some 2% with an inconclusive outcome. The sample holds actives, similar compounds and a random draw of the others, so the mix is not that of the screen. The call rests on the fitted dose curve; in most records, active means well fitted inhibition curve with a large enough effect; inconclusive means small, poorly fitted or top-dose-only effect; inactive means flat fitted curve, though single readings scatter.

What follows are compounds tested against Polyunsaturated fatty acid lipoxygenase ALOX12 (Homo sapiens) (UniProt P18054) (assay: qHTS Assay for Inhibitors of 12-hLO (12-human lipoxygenase)). Details: purified 12-hLO, xylenol orange hydroperoxide absorbance; series mostly up to 57.1 µM; activity change, negative = inhibition: at the top concentration.
Polyunsaturated fatty acid lipoxygenase ALOX12 (Homo sapiens), sequence (P18054 whole entry, looked up): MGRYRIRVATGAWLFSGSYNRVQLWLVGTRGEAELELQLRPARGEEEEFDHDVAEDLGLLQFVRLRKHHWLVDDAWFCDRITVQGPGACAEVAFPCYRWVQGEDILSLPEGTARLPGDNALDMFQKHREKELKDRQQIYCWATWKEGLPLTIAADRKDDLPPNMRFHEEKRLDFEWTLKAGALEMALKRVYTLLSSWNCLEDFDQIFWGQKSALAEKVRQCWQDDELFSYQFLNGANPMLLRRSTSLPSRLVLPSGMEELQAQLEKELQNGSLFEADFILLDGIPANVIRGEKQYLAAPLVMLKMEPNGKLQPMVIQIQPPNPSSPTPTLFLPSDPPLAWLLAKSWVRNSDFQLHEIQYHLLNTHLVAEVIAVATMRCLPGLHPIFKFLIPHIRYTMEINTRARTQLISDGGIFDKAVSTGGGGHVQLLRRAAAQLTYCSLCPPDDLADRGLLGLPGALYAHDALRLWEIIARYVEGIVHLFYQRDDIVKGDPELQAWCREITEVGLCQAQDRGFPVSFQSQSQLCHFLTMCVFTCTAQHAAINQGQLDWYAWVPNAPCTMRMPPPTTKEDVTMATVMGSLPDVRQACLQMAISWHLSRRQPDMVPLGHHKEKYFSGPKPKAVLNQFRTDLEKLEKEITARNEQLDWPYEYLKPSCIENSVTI
From the text: Assay Provider: Holman, T.R., University of California, Santa Cruz Screening Center PI: Austin, C.P. Screening Center: NIH Chemical Genomics Center [NCGC] Human lipoxygenase 12hLO is a member of the closely related lipoxygenase family of enzymes which catalyze the site-specific oxidation of arachidonic acid to various hormone precursor molecules and as such is a candidate for drug development in a variety of disease areas, such as cancer and inflammation. Inhibition of 12hLO activity was screened by utilizing arachidonic acid as a substrate. The extent of hydroperoxide product formation was measured by a secondary chromogenic reaction in which xylenol orange (XO, Sigma-Aldrich, cat. number 39,818-7) reacts with the ferric ions produced from the reaction between the hydroperoxide and ferrous ions. The Fe(III)-XO complex is characterized with red-shifted absorbance at 560 nm. A purified preparation of human 12hLO was supplied by Professor Ted Holman, University of California, Santa Cruz.
Assay Protocol: Buffer: 25 mM Hepes pH 7.0, 0.01% Triton X-100. Reagents/Controls: Buffer in columns 3 and 4 as negative control (no enzyme). Substrate solution: 40 uM arachidonic acid (Sigma-Aldrich, St. Louis, MO) final concentration dispensed throughout the plate. Enzyme: 150 nM 12hLO final concentration in columns 1, 2, 5-48. Column 1 is neutral (100% activity). Column 2 contained pin-transferred titration of NDGA (nordihidroguaiaretic acid, Sigma-Aldrich, N 5023, top concentration 20 mM in DMSO, then 1:3 dilution in duplicate). (Dilution factor: 23 nL into 4 uL.) Chromogenic detection reagent (divalent iron/xylenol orange, Fe-XO): 200 uM xylenol orange plus 300 uM ferrous ammonium sulfate prepared freshly in 50 mM sulfuric acid. Assay Steps: Three uL of enzyme were dispensed to 1536-well Greiner black clear bottom plates. Compounds and controls (23 nL) were transferred via Kalypsys PinTool. The plates were incubated for 15 min at room temperature, and then 1 uL of substrate solution was added to start the reaction. After room temperature incubation for 30 minutes, 4 uL of Fe-XO solution was added to each well and the plates were incubated for 30 min. The absorbance at 405 and 573 nm were measured using ViewLux (Perkin-Elmer) High-throughput CCD imager and absorbance protocol settings. The 573-to-405 absorbance ratio was used to compute reaction progress.
Further: nearly all actives have a fitted effect of over 55% in size.
On the % scale 0 is the no-effect control and ±100 the full control effect; potency means the concentration at half of the fitted maximal effect.

Structure (SMILES)	activity change, negative = inhibition	Potency
CCOC(=O)C1=C(C)c2ccccc2OC1(C)C(=O)OCC (stereo unspecified)	-0.153% [at 0.00818 µM] (inactive)	
COc1ccc(-c2nnc(SCc3cccnc3)o2)cc1	-1.27% (inactive)	
COc1ccc(Cl)cc1NC(=O)CNc1ccccc1F	-1.57% (inactive)	
Cc1ccccc1NC(=S)Nc1cccc([N+](=O)[O-])c1	4.55% (inactive)	
c1ccc(C2=Nc3cccc4cccc(c34)N2)cc1	0.53% (inactive)	
O=C(CNCc1ccc(F)cc1)Nc1ccccc1-c1ccccc1	-0.876% (inactive)	
CC(C)CCN1C(=O)c2ccc(C(=O)Nc3cccc(S(N)(=O)=O)c3)cc2C1=O	3.13% (inactive)	
CCCCCCCC[n+]1cccc(C(=O)N2c3c(nc(N)[nH]c3=O)NC(C)C2C)c1 (stereo unspecified)	-3.59% (inactive)	
COc1ccc(CCC(=O)OCC(=O)Nc2ccc(C)c(S(=O)(=O)N(C)C)c2)cc1	-0.448% (inactive)	
CCOC(=O)C1=C(C)c2ccccc2OC1C(=O)OCC (stereo unspecified)	1.63% [at 0.00818 µM] (inactive)	
N=C1/C(=C/c2cccn2-c2cccc([N+](=O)[O-])c2)C(=O)N=C2SC=CN12	-1.46% (inactive)	
C/C(=C\c1ccccc1)C1NC(=O)c2c(sc3c2CCCC3)N1 (stereo unspecified)	-1.08% (inactive)	
CCOC(=O)C1=C(NC(=S)NC(=O)c2ccccc2)c2ccccc2CC1(C)C		25.1 µM (active)
O=C(/C=C/c1ccc([N+](=O)[O-])cc1)NCCSCc1ccco1	-1.35% (inactive)	
CC(C)(C)OC(=O)NCCCCC1=CC2=CC(=O)C(C)(OC(=O)c3cccs3)C(=O)C2=CO1 (stereo unspecified)	-3.09% (inactive)	
C[C@H]1Cc2c(COc3ccccc3)nc3c(c2CO1)CN(C(=O)NCc1ccco1)CC3	1.43% [at 11.4 µM] (inactive)	
O=C(Nc1ccc(N2C(=O)c3cccc4cccc(c34)C2=O)cc1)c1ccc(N2CCCCC2)c([N+](=O)[O-])c1	-0.132% (inactive)	
CCOc1ccc(N2C(=O)/C(=C/c3ccc(C)o3)N(C)C2=S)cc1	-4.46% (inactive)	
C=C1c2cccc(OC)c2O[C@H](C(=O)OCC)[C@@H]1CCCCCC	-4.96% [at 0.00818 µM] (inactive)	
CC(C)CN(C(=O)CN1CCN(S(=O)(=O)c2ccccc2)CC1)c1c(N)n(CC(C)C)c(=O)[nH]c1=O	3.56% (inactive)	
O=C(OC1CCOC1=O)c1cccc(S(=O)(=O)Nc2ccc(F)cc2)c1 (stereo unspecified)	1.87% (inactive)	
CCOC(=O)c1ccccc1N1C(=O)C2Sc3[nH]c(=O)sc3C(/C=C/c3ccccc3)C2C1=O (stereo unspecified)	-26% (inactive)	

Structure (SMILES)	activity change, negative = inhibition	Potency
O=C(COC(=O)c1c2c(nc3ccccc13)/C(=C\c1cccs1)CCC2)Nc1ccccc1Cl	-2.57% (inactive)	
N#Cc1ccsc1NC(=O)CN1CCN(S(=O)(=O)c2cc(Cl)ccc2Cl)CC1	-0.442% (inactive)	
COc1cc(OC)c2c(-c3cccc(-c4cccc(N)c4)c3)cc(=O)oc2c1	-1.39% [at 0.00818 µM] (inactive)	
COc1ccccc1N=Cc1c(O)c2ccccc2oc1=O	0.0273% (inactive)	
COc1ccc(-c2nc(-c3ccccc3)oc2Nc2ccc3ccccc3c2)cc1	-1.22% (inactive)	
COc1ccc(-c2nc3c(c4c2C[C@H](c2ccccc2)OC4)CN(C(=O)c2cccnc2)CC3)c(C)c1	1.97% [at 11.4 µM] (inactive)	
Cc1cc2oc(=O)cc(-c3ccccc3)c2c(C)c1-c1ccc(OC(F)(F)F)cc1	-2.23% [at 0.00818 µM] (inactive)	
CC(=O)c1ccc2c(ccc3ccccc32)c1	-1.61% (inactive)	
C[C@@H]1C(c2ccc(F)cc2)=NN(c2ccc(Br)cc2)[C@H]1C(=O)N1CCOC1=O	-4.22% [at 0.00818 µM] (inactive)	
CC[C@@]12C=C(/C=C/c3ccccc3)[C@](CC)(C1)[C@H](c1ccccc1)CC2=O	5.59% (inactive)	
CCOC(=O)c1c(NC(=O)C(C)Sc2c[nH]c3ccccc23)sc2c1CCC2 (stereo unspecified)	-1.99% (inactive)	
Cc1cc2oc(=O)cc(-c3ccccc3)c2c(C)c1/C=C/c1ccc(F)cc1	-3.71% [at 0.00818 µM] (inactive)	
C=CCNC(=S)N/N=C/c1ccc(OCc2ccccc2)cc1	-3.94% (inactive)	
Cc1ccc(C)c(NC(=S)NNC(=O)c2csc(C)c2)c1	3.02% (inactive)	
CCCCCCCC/C=C\CCCCCCCC(=O)NCC(=O)O	3.9% (inactive)	
COC(=O)c1c(NC(=O)CN2C(=O)NC(CCc3ccccc3)C2=O)sc2c1CCCCC2 (stereo unspecified)	-1.26% (inactive)	
O=C(COC(=O)[C@H](Cc1ccccc1)NC(=O)c1cccs1)Nc1cc(F)ccc1F	-0.944% (inactive)	
COCC(C)n1c(C)cc(C(=O)CSc2cc(C)c3ccccc3n2)c1C (stereo unspecified)	1.24% (inactive)	
COC(=O)C1=C(C(=O)OC)[C@@H]2Nc3ccccc3[C@@]23C[C@@H](C(=O)OC)N(S(=O)(=O)c2ccc([N+](=O)[O-])cc2)C3=N1	-6.39% [at 11.4 µM] (inactive)	
COc1ccc2c(-c3ccccc3)cc(SCC(=O)N(C)C3CCS(=O)(=O)C3)nc2c1 (stereo unspecified)	-4.74% (inactive)	
Cc1ccc(C2=NN(C(=O)CSc3nc(N)cc(N)n3)C(c3ccco3)C2)cc1 (stereo unspecified)	-1.7% (inactive)	
CCCCC/C=C\C/C=C\CCCCCCCCCC(=O)O	0.814% (inactive)	

Structure (SMILES)	activity change, negative = inhibition	Potency
CCN(/N=C/c1ccccc1)c1cc(=O)n(C)c(=O)[nH]1	1.89% (inactive)	
Cc1ccccc1C(CC(=O)c1cccs1)C(C#N)C#N (stereo unspecified)	-3.86% (inactive)	
COC(=O)N1C(/C=C/C=C/c2ccc(OC)cc2)=Cc2ccccc2C1CC(C)=O (stereo unspecified)	1.56% [at 11.4 µM] (inactive)	
COc1ccc(C(=O)COC(=O)c2ccc3ccccc3n2)cc1	-2.31% (inactive)	
COC(=O)C1=C(C(=O)OC)[C@@H]2N(Cc3ccccc3)c3ccccc3[C@@]23C[C@@H](C(=O)OC)N(S(=O)(=O)c2ccc(C(F)(F)F)cc2)C3=N1	-1.93% [at 11.4 µM] (inactive)	
CCCCC/C=C\C/C=C\CCCCCCCCCC(=O)NCC(=O)O	0.691% (inactive)	
COc1cc(NC(=O)COC(=O)CSc2ccc3ccccc3c2)c(C)cc1[N+](=O)[O-]	0.682% (inactive)	
CCCCCCCC1=Cc2ccc(F)cc2C(C(C(=O)OC)C(=O)OC)N1C(=O)OC (stereo unspecified)	0.612% [at 11.4 µM] (inactive)	
Cn1cccc1/C=C1\SC(=S)N(NC(=O)c2ccc(Cl)cc2)C1=O	-12.2% (inactive)	
CCOc1ccc(-c2n[nH]c(=S)n2/N=C/c2cc3c(cc2[N+](=O)[O-])OCO3)cc1	-5.47% (inactive)	
Cc1cc(C)cc(OCC(=O)NNC(=O)CCN2C(=O)c3ccccc3C2=O)c1	-4% (inactive)	
O=[N+]([O-])c1ccc(NCCCO)c(C(F)(F)F)c1	-1.65% (inactive)	
Cc1ccc(S(=O)(=O)N2CCC(=O)N([C@H](COCc3ccccc3)Cc3ccccc3)CC2)cc1	0.261% [at 0.00818 µM] (inactive)	
COC(=O)C1=NNC2(c3ccc(C)cc3)C(=O)N(c3cccc(C)c3C)C(=O)C12 (stereo unspecified)	0.273% (inactive)	
COc1ccc(-n2c(C)cc(C(=O)COC(=O)c3cc(OC)c(OC)cc3NC(=O)c3cccs3)c2C)cc1	1.19% (inactive)	
CCc1nnc(NC(=O)CCN(c2ccc(C)cc2)S(=O)(=O)c2ccccc2)s1	-0.864% (inactive)	
Cc1nc(-c2ccccc2)cn2c1nc1ccccc12	0.637% (inactive)	
COc1ccc(CCNc2cc(C)nc3c(-c4ccc(Cl)cc4)c(C)nn23)cc1OC	-1.48% (inactive)	
Cc1cc(N2CCOCC2)nc(-c2ccc(Br)cc2)n1	1.56% (inactive)	
CCn1c(=O)cc(SCC(=O)NCCC2=CCCCC2)c2ccccc21	-12.1% (inactive)	
C/C(CC(=O)NC(C)(C)C)=N\NC(=O)c1ccco1	-1.45% (inactive)	
COCCN1C(=O)N[C@@H](CCc2ccccc2)[C@H](C(C)=O)[C@H]1C	1.29% [at 11.4 µM] (inactive)	
